In all, about 420,000 compounds went through this assay and about 64,000 (15%) were called active. Roughly 27% stayed inconclusive and do not appear here. The list is a sample of the results. Unmarked numbers belong to inactive results. Calls follow the shape of the dose curve; as a rule, active = well fitted inhibition curve with a large enough effect; inconclusive = small, poorly fitted or top-dose-only effect; inactive = flat fitted curve, though single readings scatter.
% is scaled to controls: 0 for no effect and ±100 for the full control effect; potency is read from the fitted curve at half-maximal effect.

The nature of this test: qHTS for Inhibitors of human tyrosyl-DNA phosphodiesterase 1 (TDP1): qHTS in cells in absence of CPT. Also: nearly all actives have a fitted effect of over 55% in size. The note with it: DT40 Tdp1-/- hTDP1 cells, no CPT, ATP luminescence, 48 h; activity change, negative = growth inhibition: at 46.2 µM (top of the series). The gist of the method:
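A cellular qHTS used chicken DT40 cells lacking endogenous Tdp1 but carrying stably transfected human TDP1. Compounds were applied without camptothecin, and cell growth kinetics were judged by ATP-dependent luminescence after ≥48 hr.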
A general note: In qHTS, concentration-response curves come from the screen itself.
Turning to `Cc1cc2c(cc1C)N(C(=O)CN1C(=O)c3ccccc3C1=O)C(C)(C)c1ssc(=S)c1-2`, the Potency is 25.9 µM (active).
With `CCCCNS(=O)(=O)c1ccc(S(=O)(=O)n2cnc3ccccc32)cc1`, the “activity change, negative = growth inhibition” value is 2.54%.
Same read-out and setting: for `CN(Cc1cc2cc(F)ccc2[nH]1)Cc1nc(-c2cnccn2)no1` the value was -4.72%; for `CC(C)CNC(=O)COC(=O)/C=C/c1ccccc1[N+](=O)[O-]`, -0.949%; for `CCCCN(CC)CCCNC(=O)CS(=O)(=O)Cc1nc(-c2cccc(OC)c2)oc1C`, 3.46%.
On the same count and under the same terms, for `COc1cc(-n2c(C)nc3cc(C(=O)NCc4ccco4)ccc32)cc(OC)c1OC` the value was -11.4%.
For the compound `CC(=O)Nc1ccc(NS(=O)(=O)c2cc(C)sc2C)cc1`, the “activity change, negative = growth inhibition” value is -18.7%.
Same read-out and setting: the figure for `O=C(CCc1ccccc1)NNC(=O)COc1ccc(Cl)cc1` is 3.05%.
On to `O=C(Nc1ccccc1Br)c1cc(CN2CCCC2)on1`, for which the Potency entry is “inactive”.
In the case of `COc1cc(-c2noc(-c3ccc(N4CCCC4)c([N+](=O)[O-])c3)n2)cc(OC)c1OC`, the “activity change, negative = growth inhibition” value is -8.7%.
As to `COc1cccc(NC(=O)C2CCCN2C(=O)OCc2ccccc2)c1` (configuration not stated), the “activity change, negative = growth inhibition” value was -24.9%.
For the compound `O=C(COC(=O)CNC(=O)c1ccco1)Nc1ccc(F)cc1`, the “activity change, negative = growth inhibition” value was 3.34%.
Still for that read-out and setting: for `COc1ccc(CCNC(=O)CSc2nc3[nH]ncc3c(=O)n2-c2cccc(C(F)(F)F)c2)cc1OC` the value was -5.4%.
Same read-out and setting: the figure for `O=S(=O)(Nc1cccc(-c2ccc(N3CCOCC3)nn2)c1)c1ccc(Cl)c(Cl)c1` is -20.1%; for `O=C(Nc1ccccc1)C1CCN(C(=O)c2ccc(Br)cc2)CC1` it is -16.2%.
On the same count and under the same terms, for `Cc1nc2ccc(S(=O)(=O)NCC(=O)NCCN3CCCCC3C)cc2s1` (configuration not stated) the value was -8.89%; for `O=C(CCNC(=O)C1CCN(S(=O)(=O)c2ccccc2)CC1)NC1CC1`, 7.77%.
In the case of `CCOc1ccc(CNC(=O)Cn2cc3c(n2)-c2c(oc(C(=O)N4CCCC4)c2C)CC3)cc1`, the Potency was 20.6 µM (active).
Regarding `O=C(ON=C1CCN(S(=O)(=O)c2ccccc2)CC1)c1ccc(Cl)cc1`, the “activity change, negative = growth inhibition” value was 1.58%.
Still for that read-out and setting: for `COc1ccc(C)cc1N1C(=O)[C@@H]2C[C@H]1CN2Cc1cccc(OC)c1O` the value was -29.5%; for `Cc1cc(C)cc(NC(=O)c2cccc(NC(=O)C3C4CC5OC(=O)C3C5C4)c2)c1` (configuration not stated), 0.379%; for `Cc1cc(NS(=O)(=O)c2ccccc2)no1`, -2.46%.
As to `COC(=O)/C(C#N)=C/c1occc1C`, the “activity change, negative = growth inhibition” value is 0.245%.
As to `Cc1cccc(C)c1NC(=O)CSc1nnc(-c2ccccc2)n1Cc1ccc2c(c1)OCO2`, the “activity change, negative = growth inhibition” value was -17.4%.
Still for that read-out and setting: the figure for `COc1cccc(/C(C)=N/Nc2ncc(Cl)cc2Cl)c1` is -17.6%; for `Cn1c(=O)c2c(SCC(=O)N3CCOCC3)nc(C3CC3)nc2n(C)c1=O` it is -17.1%.
Regarding `Cc1ccc(O)c(/C=N/NC(=O)COc2ccc3c(C)cc(=O)oc3c2)c1`, the Potency is 16.4 µM (active).
On to `CCOc1ncccc1C(=O)NCCc1ccc(OC)cc1`, for which the Potency is 20.6 µM (active).
For `CN(Cc1ccccc1)c1ncnc2onc(-c3ccc(F)cc3)c12`, the Potency was 18.4 µM (active).
On the same count and under the same terms, the entry for `COc1ccc(S(=O)(=O)N(C)CC(=O)N2CCCC2)cc1` is “inactive”.
On the same count and under the same terms, the figure for `Cc1cccc(-c2nc(Nc3ccc(O)cc3)c3ccccc3n2)c1` is 20.6 µM (active).
Take `CC(=O)Nc1cccc(C(=O)OCC(=O)NCc2cc(C)c(O)c(C)c2)c1`: the “activity change, negative = growth inhibition” value was 6.94%.
On the same count and under the same terms, for `COc1cccc(N2CC(NS(=O)(=O)c3cccs3)CC2=O)c1` (configuration not stated) the value was -5.55%; for `NS(=O)(=O)c1ccc(CNC(=S)NC(=O)c2ccco2)cc1`, -21.3%.
Regarding `Cc1noc(C)c1NC(=O)Nc1ccc2c(c1)C(=O)N([C@H](C)CO)C[C@H](C)[C@@H](CN(C)S(=O)(=O)c1cn(C)cn1)O2`, the “activity change, negative = growth inhibition” value is -2.48%.
`OC(CBr)C[n+]1cccc2cc(Br)ccc21` (configuration not stated): the Potency was 11.2 µM (active).
Turning to `O=C(CCc1ccccc1)NCc1ccc2c(c1)CCN2C(=O)c1ccccc1`, the Potency is 20.6 µM (active).
As for `OCCN1CCOCCOCCN(CCO)CCN(CCO)CC1`, the Potency result was “inactive”.
On to `Cc1c(Nc2cc(N3CCCC(C)C3)c3nonc3c2[N+](=O)[O-])c(=O)n(-c2ccccc2)n1C` (configuration not stated), for which the Potency entry was “inactive”.
Consider `Cc1nn2c(=O)cc(COC(=O)CNC(=O)c3ccc(F)cc3)nc2s1`, for which the “activity change, negative = growth inhibition” value is -4.36%.
On the same count and under the same terms, the figure for `CC(C)=CCN1CCN(Cc2ccc(Oc3ncccn3)cc2)CC1CCO` (configuration not stated) is -1.59%; for `CCOC(=O)c1c(NC(=O)C2CCN(S(=O)(=O)c3ccc(Cl)cc3)CC2)sc2c1CCCC2` it is -25.2%; for `O=C(COc1nc2ccccc2nc1N1CCOCC1)NCC(F)(F)F` it is -14.5%.
In the case of `O=C(/C=C/c1ccco1)NC(=S)Nc1ccccc1Br`, the “activity change, negative = growth inhibition” value was -12.9%.
As for `O=C(O)CN1CCN(C(c2ccccc2)c2ccccc2)CC1`, the “activity change, negative = growth inhibition” value was -3.58%.
Regarding `CC1(c2cccc([N+](=O)[O-])c2)CC(C)(C)N(C(=O)c2ccccc2)c2ccccc21` (configuration not stated), the Potency was 18.4 µM (active).
For the compound `CN1c2ccc(C=O)c3c(C=O)ccc(c23)N(C)C1(C)C`, the Potency was 7.31 µM (active).
In the case of `Cc1ccc(C(=O)COC(=O)CCCC(=O)NC2CCCCC2)cc1[N+](=O)[O-]`, the “activity change, negative = growth inhibition” value is -10.4%.
Still for that read-out and setting: for `COc1ccc(-c2nonc2NC(=O)c2oc3ccc(F)cc3c2C)cc1OC` the value was -19.1%.
For the compound `COc1cccc(CNC(=O)CCC(=O)N2CC3CCCN3c3ccccc32)c1` (configuration not stated), the Potency is 16.4 µM (active).
As to `C#CCOCCOCCOCCNc1nc(N2CCN(C(=O)C([C@@H](C)CC)n3cc(C(N)COC(=O)C(F)(F)F)nn3)CC2)nc(N2CCN(C(=O)[C@H](CCCCN)n3cc(C(N)CC(C)C)nn3)CC2)n1` (some centres not stated), the “activity change, negative = growth inhibition” value was -1.26%.
Still for that read-out and setting: for `COCC1CCN(C(=O)C2CCC(=O)N(CC3CCCCC3)C2)CC1` (configuration not stated) the value was 10.1%.

The values above are taken from PubChem BioAssay AID686978 (National Center for Advancing Translational Sciences (NCATS), 2013).
